# Calls of active or inactive are those of the source.
# What was measured:
# [1] = system: Plasmodium falciparum Sir2 (PF13_0152, Sir2A); assay: pfSir2 binders on small-molecule microarrays, primary screen, biochemical, small-molecule microarray, 635 nm fluorescence (AID 1098); conditions: small-molecule microarray binding, fluorescence 635 nm; higher = more signal;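 further: score merges spot fluorescence intensity with its signal-to-noise ratio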
# [2] = small-molecule microarray binders of probe aDKK1, primary screen, biochemical, biotinylated probe, 635/667 nm fluorescence (AID 1099); conditions: higher = more signal;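 further: score merges 667nm spot fluorescence with signal to noise across triplicate slides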
# [3] = small-molecule microarray binders of probe aCHRDL2, primary screen, biochemical, biotinylated probe, 635/667 nm fluorescence (AID 1100); conditions: higher = more signal
# [4] = splicing luciferase reporter signal modulators, primary screen, spliceosome inhibition project, cell-based, HEK293, splice +/- reporter (AID 1101); conditions: luminescence, 24 h, higher = more signal, called active from +8 up or from −8 down;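 further: HEK293 cells carrying a splicing-competent luciferase reporter gene; test concentration not given here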
# [5] = molecular target: Fibroblast growth factor 10 (Homo sapiens) (UniProt O15520); assay: FGF10 binders on small-molecule microarrays, primary screen, biochemical, small-molecule microarray, 635 nm fluorescence (AID 1102); conditions: FGF10 binding, fluorescence 635 nm, higher = more signal
# Chain of Fibroblast growth factor 10 (Homo sapiens) (O15520 whole entry, looked up): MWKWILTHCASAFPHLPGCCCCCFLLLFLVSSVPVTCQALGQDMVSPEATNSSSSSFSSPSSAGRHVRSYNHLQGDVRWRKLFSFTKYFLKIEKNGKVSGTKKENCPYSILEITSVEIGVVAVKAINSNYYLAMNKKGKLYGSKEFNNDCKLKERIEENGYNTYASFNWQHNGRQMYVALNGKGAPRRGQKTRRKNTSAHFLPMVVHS
# [6] = system: glycogen synthase kinase-3 (GSK3A per assay name; protocol says GSK3B); assay: GSK3 binders on small-molecule microarrays, primary screen, biochemical, small-molecule microarray, 635 nm fluorescence, GSK3A (AID 1103); conditions: small-molecule microarray binding, fluorescence 635 nm; higher = more signal; further: the record names both GSK3A and GSK3B
# [7] = molecular target: Epidermal growth factor receptor (Homo sapiens) (UniProt P00533); assay: EGFR binders on small-molecule microarrays, primary screen, biochemical, small-molecule microarray, 635 nm fluorescence (AID 1104); conditions: EGFR binding, higher = more signal;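 further: score merges 667 nm emission intensity with spot signal to noise over triplicate slides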
# Chain of Epidermal growth factor receptor (Homo sapiens) (P00533 whole entry, looked up): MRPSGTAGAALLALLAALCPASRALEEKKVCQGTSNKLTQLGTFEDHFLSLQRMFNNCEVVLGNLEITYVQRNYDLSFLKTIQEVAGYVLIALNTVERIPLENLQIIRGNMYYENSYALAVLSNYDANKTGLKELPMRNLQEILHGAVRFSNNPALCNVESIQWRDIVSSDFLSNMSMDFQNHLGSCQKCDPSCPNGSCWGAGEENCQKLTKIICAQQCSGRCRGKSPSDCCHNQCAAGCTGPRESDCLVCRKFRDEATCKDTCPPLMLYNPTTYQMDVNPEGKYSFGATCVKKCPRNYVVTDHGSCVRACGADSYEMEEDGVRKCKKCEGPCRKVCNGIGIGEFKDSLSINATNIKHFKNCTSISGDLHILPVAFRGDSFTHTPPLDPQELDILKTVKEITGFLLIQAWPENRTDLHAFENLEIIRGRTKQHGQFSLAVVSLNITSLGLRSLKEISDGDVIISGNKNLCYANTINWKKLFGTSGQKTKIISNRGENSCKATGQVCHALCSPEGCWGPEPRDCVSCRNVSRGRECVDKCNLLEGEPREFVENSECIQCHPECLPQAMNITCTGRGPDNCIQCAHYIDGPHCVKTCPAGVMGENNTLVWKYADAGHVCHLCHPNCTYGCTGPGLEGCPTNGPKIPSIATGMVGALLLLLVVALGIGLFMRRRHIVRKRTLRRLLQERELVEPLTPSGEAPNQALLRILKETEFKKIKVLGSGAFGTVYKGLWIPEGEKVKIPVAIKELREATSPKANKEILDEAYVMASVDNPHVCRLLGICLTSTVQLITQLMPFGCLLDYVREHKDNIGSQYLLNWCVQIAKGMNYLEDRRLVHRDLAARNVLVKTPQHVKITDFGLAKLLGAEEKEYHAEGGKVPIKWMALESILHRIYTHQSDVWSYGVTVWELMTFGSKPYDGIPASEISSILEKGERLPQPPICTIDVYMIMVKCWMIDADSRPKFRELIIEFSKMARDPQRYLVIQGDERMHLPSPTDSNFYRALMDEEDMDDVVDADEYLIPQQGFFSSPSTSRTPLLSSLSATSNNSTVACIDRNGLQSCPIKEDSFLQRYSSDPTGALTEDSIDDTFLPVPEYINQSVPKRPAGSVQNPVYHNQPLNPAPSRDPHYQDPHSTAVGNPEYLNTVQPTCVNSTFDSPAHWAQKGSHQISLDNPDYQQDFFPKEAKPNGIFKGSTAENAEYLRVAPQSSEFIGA
# [8] = molecular target: Follistatin-related protein 3 (Homo sapiens) (UniProt O95633); assay: FSTL3 binders on small-molecule microarrays, primary screen, biochemical, small-molecule microarray, 635 nm fluorescence (AID 1105); conditions: FSTL3 binding, higher = more signal;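 further: score merges emission near 667 nm and signal to noise per printed spot across three slides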
# Chain of Follistatin-related protein 3 (Homo sapiens) (O95633 whole entry, looked up): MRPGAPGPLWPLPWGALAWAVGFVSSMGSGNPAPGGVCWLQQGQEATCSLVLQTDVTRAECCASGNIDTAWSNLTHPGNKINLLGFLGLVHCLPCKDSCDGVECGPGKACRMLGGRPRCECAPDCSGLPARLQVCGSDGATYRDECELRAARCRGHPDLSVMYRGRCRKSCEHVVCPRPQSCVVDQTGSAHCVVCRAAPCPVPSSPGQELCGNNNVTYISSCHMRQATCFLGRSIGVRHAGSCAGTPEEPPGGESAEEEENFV
# [9] = molecular target: Dickkopf-related protein 1 (Homo sapiens) (UniProt O94907); assay: DKK1 binders on small-molecule microarrays, primary screen, biochemical, small-molecule microarray, 635 nm fluorescence scan (AID 1106); conditions: DKK1 binding, higher = more signal;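 further: score merges emission near 667 nm with signal to noise over three replicate slides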
# Chain of Dickkopf-related protein 1 (Homo sapiens) (O94907 whole entry, looked up): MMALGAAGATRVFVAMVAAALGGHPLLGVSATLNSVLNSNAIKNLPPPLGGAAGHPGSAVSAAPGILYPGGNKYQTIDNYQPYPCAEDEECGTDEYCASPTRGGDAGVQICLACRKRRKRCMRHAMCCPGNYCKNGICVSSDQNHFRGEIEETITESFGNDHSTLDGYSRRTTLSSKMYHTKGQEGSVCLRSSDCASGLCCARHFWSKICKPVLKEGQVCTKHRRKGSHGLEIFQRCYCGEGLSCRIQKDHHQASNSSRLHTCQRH
# [10] = system: Inhibin beta A chain (activin A); assay: INHBA (activin A) binders on microarrays, primary screen, biochemical, small-molecule microarray, 635 nm fluorescence scan (AID 1107); conditions: small-molecule microarray binding, higher = more signal;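 further: mouse activin A protein probed at 4.33 µg/mL on printed slides; score merges bound-protein fluorescence near 667 nm with spot signal-to-noise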
# [11] = system: Human papillomavirus type 1a protein E7 (residues 44-93); assay: HPV1a E7 fragment binders on microarrays, primary screen, biochemical, small-molecule microarray, residues 44-93, 635 nm fluorescence (AID 1108); conditions: small-molecule microarray binding, fluorescence 635 nm; higher = more signal;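 further: E7 fragment applied at 1 µg/mL in TBST for 1 h at 4 C; score combines spot fluorescence with its signal to noise ratio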
# [12] = modulators of HCV replicon luciferase signal, primary screen, HCV replication inhibitor project, Huh7 cells, luciferase reporter (AID 1109); conditions: 48 h, higher = more signal;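 further: huh7 hepatoma cells harbouring a luciferase neomycin HCV replicon reporter; luciferase luminescence as measure of HCV replicon replication; test concentration not given here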
# [13] = molecular target: Left-right determination factor 2 (Homo sapiens) (UniProt O00292); assay: LEFTY2 binders on small-molecule microarrays, primary screen, biochemical, small-molecule microarray, 635 nm fluorescence scan (AID 1110); conditions: LEFTY2 binding, higher = more signal
# Chain of Left-right determination factor 2 (Homo sapiens) (O00292 whole entry, looked up): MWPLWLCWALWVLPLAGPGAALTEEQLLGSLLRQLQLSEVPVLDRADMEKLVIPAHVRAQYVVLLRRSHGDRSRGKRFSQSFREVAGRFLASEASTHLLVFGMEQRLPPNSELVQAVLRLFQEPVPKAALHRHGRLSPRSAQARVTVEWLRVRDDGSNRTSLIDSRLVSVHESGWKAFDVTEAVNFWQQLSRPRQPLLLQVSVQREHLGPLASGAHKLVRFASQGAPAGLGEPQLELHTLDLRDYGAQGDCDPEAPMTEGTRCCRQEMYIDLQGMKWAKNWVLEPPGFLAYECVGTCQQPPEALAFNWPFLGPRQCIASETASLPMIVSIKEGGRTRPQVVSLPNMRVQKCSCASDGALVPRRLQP
# [14] = molecular target: Calmodulin-1 (Homo sapiens) (UniProt P0DP23); assay: CALM1 binders on microarrays, EGTA buffer, profiling panel, biochemical, small-molecule microarray, Cy5-labelled CALM1 (AID 1111); conditions: Cy5-CALM1 binding fluorescence, higher = more signal;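 further: labelled calmodulin applied in Tris saline Tween buffer holding calcium plus EGTA and DTT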
# [15] = molecular target: Calmodulin-1 (Homo sapiens) (UniProt P0DP23); assay: calcium-bound CALM1 binders on microarrays, profiling panel, artefact control for SMM control-protein annotation, biochemical, small-molecule microarray, Cy5-labelled CALM1, plus calcium (AID 1112); conditions: Cy5-CALM1 binding fluorescence, higher = more signal;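 further: score merges spot fluorescence with signal to noise from triplicate slides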
# [16] = small-molecule microarray binders of probe aWnt5a, primary screen, biochemical, biotinylated probe, 635/667 nm fluorescence (AID 1113); conditions: higher = more signal;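 further: score merges 667 nm fluorescence intensity with signal-to-noise per printed feature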
# [17] = small-molecule microarray binders of probe aShh, primary screen, biochemical, biotinylated probe, 635/667 nm fluorescence (AID 1114); conditions: higher = more signal;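 further: probe is biotin-labelled aShh protein from a stem cell growth factor screen; measures binding of labelled protein to compounds printed on the slide; score merges feature fluorescence at 667 nm with signal-to-noise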
# [18] = small-molecule microarray binders of probe aNog, primary screen, biochemical, biotinylated probe, 635/667 nm fluorescence (AID 1115); conditions: higher = more signal;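 further: probe is biotinylated aNog protein used at 0.15 µg/mL for 1 h at 4 C; z-score combines 667 nm fluorescence of each spot with its signal to noise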
# [19] = molecular target: Torsin-1A-interacting protein 1 (Homo sapiens) (UniProt Q5JTV8); assay: LAP1 binders from COS7 cell lysate, primary screen, small-molecule microarray, 635/667 nm fluorescence (AID 1116); conditions: COS7-hLAP1 lysate binding, 635 nm fluorescence, higher = more signal
# Chain of Torsin-1A-interacting protein 1 (Homo sapiens) (Q5JTV8 whole entry, looked up): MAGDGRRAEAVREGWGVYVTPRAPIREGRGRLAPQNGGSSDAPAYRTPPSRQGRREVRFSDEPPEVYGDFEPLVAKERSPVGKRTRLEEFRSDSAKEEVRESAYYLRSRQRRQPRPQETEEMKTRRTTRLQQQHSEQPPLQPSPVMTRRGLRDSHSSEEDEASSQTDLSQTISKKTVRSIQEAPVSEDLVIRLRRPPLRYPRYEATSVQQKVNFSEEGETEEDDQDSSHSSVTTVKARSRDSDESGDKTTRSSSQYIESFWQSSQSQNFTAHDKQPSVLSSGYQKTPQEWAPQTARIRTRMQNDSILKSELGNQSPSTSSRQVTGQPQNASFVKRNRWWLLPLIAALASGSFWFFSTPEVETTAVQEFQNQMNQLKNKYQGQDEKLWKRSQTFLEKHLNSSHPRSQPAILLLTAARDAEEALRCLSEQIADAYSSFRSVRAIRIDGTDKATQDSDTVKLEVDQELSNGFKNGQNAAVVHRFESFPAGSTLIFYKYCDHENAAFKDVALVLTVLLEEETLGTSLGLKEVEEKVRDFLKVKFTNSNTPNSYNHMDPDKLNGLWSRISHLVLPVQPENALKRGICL
# [20] = molecular target: Alpha-bungarotoxin (Bungarus multicinctus) (UniProt P60615); assay: alpha-bungarotoxin binders on microarray, profiling panel, artefact control for SMM control protein annotation, biochemical, small-molecule microarray, Alexa647 label, 635/667 nm fluorescence (AID 1117); conditions: alpha-BTX-A647 binding fluorescence, higher = more signal
# Chain of Alpha-bungarotoxin (Bungarus multicinctus) (P60615 whole entry, looked up): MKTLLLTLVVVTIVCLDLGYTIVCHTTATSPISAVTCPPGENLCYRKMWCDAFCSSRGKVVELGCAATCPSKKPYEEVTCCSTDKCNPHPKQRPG
Compound,composite z-score [1],composite z-score [2],composite z-score [3],z-score [4],composite z-score [5],composite z-score [6],composite z-score [7],composite z-score [8],composite z-score [9],composite z-score [10],composite z-score [11],z-score [12],composite z-score [13],composite z-score [14],composite z-score [15],composite z-score [16],composite z-score [17],composite z-score [18],composite z-score [19],composite z-score [20]
COc1ccc([Si](C)(C)[C@@H]2[C@@H](CC(=O)N(CCO)Cc3ccccc3)O[C@]3(C(=O)N(Cc4cccc(N5CCC5=O)c4)c4ccccc43)[C@H]2C)cc1,1.41,-0.163,-0.229,-0.732 (inactive),1.07,0.583,0.475,0.875,0.313,0.552,0.411,-3.81,0.571,-0.0736,-0.322,-0.0718,-0.0709,-0.411,1.28,0.508
Cc1ccc(N2C(=O)c3ccccc3[C@@H](C(=O)NCc3ccccc3)[C@@H]2c2ccc(CO)cc2)nc1,-0.566,0.601,1.01,-1.47 (inactive),0.329,-1.13,-0.446,-0.526,0.251,1.71,-0.752,-0.139,-0.292,-0.869,-0.313,-0.148,0.901,-0.361,0.776,-0.326
C=C[C@H](OC)[C@@H](OC(=O)Nc1ccc(SC)cc1)c1ccc(OC)c(O)c1,0.0729,-0.276,0.241,-1.84 (inactive),-0.337,-0.392,-0.915,-1.4,-0.559,-0.778,0.318,0.899,-0.784,-0.414,0.319,-0.176,-0.0626,-0.15,0.324,-0.508
COc1ccc([Si](C)(C)[C@@H]2[C@@H](CCO)O[C@]3(C(=O)N(Cc4ccc(NC(=O)[C@H](C)O)cc4)c4ccccc43)[C@H]2C)cc1,1.3,0.305,0.161,-4.19 (inactive),0.245,0.993,0.226,0.335,0.0302,0.316,1.39,-5.23,0.0969,0.805,-0.0051,-0.12,-0.0626,0.0169,0.694,0.94
C=CC[C@@]1(C(=O)NCC(O)CO)N=C(c2ccc(OCCCO)cc2)O[C@@H]1c1ccccc1CN=[N+]=[N-] (stereo not given in full),1.52,-0.0775,1.08,-0.155 (inactive),0.0349,-1.33,-0.83,-0.884,-1.45,0.242,1.43,-1.11,-1.44,0.778,-0.0262,-0.119,0.261,0.824,2.6,0.0177
CC(C)CN1C(=O)[C@@]2(Cc3ccccc31)c1ccccc1C(=O)N(C1CCCCC1)[C@H]2c1ccc(CO)cc1,-0.23,0.262,1.02,-1.41 (inactive),-0.706,-1.24,-0.894,-1.34,-1.66,0.977,-0.973,-0.192,-0.841,-0.0258,0.644,-0.0944,-0.0626,0.697,-0.256,-1.06
[N-]=[N+]=NCc1ccccc1C[C@@]1(C(=O)O)N=C(c2ccc(OCCCO)cc2)O[C@@H]1c1ccccc1N=[N+]=[N-],1.44,0.076,0.917,-1.11 (inactive),0.479,0.771,0.0583,0.633,-0.688,0.911,1.42,-1.25,0.101,-0.281,-0.222,-0.0236,-0.138,-0.316,0.938,0.552
C=CCc1cccc([C@@H]2[C@@H](C)CC[C@H]3C(=O)N4[C@H](c5cccc(CC=C)c5)[C@@H](C)CC[C@H]4C(=O)N23)c1,0.725,-0.0603,0.175,-1.34 (inactive),0.756,0.365,0.654,0.831,0.666,1.67,0.227,-3.5,1.09,0.254,-0.831,0.0893,0.0899,-0.216,0.373,1.88
C[C@@H]1CC[C@H]2C(=O)N3[C@@H](CC[C@@H](C)[C@@H]3c3cccc(N4CCOCC4)c3)C(=O)N2[C@H]1c1cccc(Br)c1,1.1,0.113,0.26,0.0479 (inactive),0.695,0.989,0.31,0.53,0.327,0.6,0.396,-1.97,0.458,0.361,-0.0482,-0.0357,-0.138,0.0205,0.868,1.6
CCCC[C@@H]1C[C@H]1[C@@H](NC(=O)c1ccccc1)c1ccccc1C(F)(F)F,1.15,0.526,1.05,-0.261 (inactive),0.0165,0.415,-0.279,-0.0027,-0.521,0.616,1.38,-0.696,-0.641,1.04,1.09,-0.127,0.204,1.39,1.06,1.61
CCCC=C(CCC)[C@@H](NS(=O)(=O)c1cccc(C(F)(F)F)c1)c1ccc(C(=O)OC)cc1,0.935,1.55,1.06,-0.489 (inactive),-0.67,0.37,-1.1,-0.271,-0.553,-0.507,1.19,-0.0175,-0.81,0.266,-0.385,1.12,1.06,2.97,0.209,0.398
CC(C)[C@H]1NC(=O)[C@@]23C(=O)N[C@@H](Cc4ccccc4)C2[C@H](C)[C@@]2(C)O[C@H]2C3/C=C/C/C=C\CNC(=O)[C@H](C)NC1=O (stereo not given in full),-0.949,-0.386,-0.256,0.616 (inactive),0.392,-1.37,-1.31,-0.825,-0.443,1.32,-0.473,0.631,-0.796,-0.703,-0.751,-0.284,-0.367,-0.32,-0.198,-1.12
